Targets with a hit are over-represented here; the source holds about 8,800 in all. About 0.5% of all pairs of compound and target were hits.
How the values were obtained:
Assay in all cases: log2 fold change, soluble protein after heating vs DMSO (PISA); higher = thermal stabilisation; K562 lysate, 10 uM; active = over 0.2 and 3.5 SD of the protein, either way, in both replicates (recomputed)
[1] = compound: C1=CC=C(C=C1)[C@H](COC2=CC3=C(C=C2)NC(=O)N3)NC(=O)C4=CC=CN(C4=O)CC5=CC(=C(C=C5)F)F
Procedure, shortened: (§1)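 Following dounce homogenisation of K562 pellets in PBS pH 7.4 with 1 mM MgCl2, crude extract at 1 mg/mL protein was incubated for 30 min with 10 μM compound. Aliquots were then heated for 3 min over 48°C-58°C and pooled, NP-40 was added to 0.5% at 4°C, and soluble protein was recovered as the supernatant at 21,000xg for 90 min. Channel-sum-equalised TMTpro 16plex LC-MS/MS quantified this protein. Each value, from duplicates, is a log-two fold change in thermal stability relative to solvent controls.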

[2] = compound: CC1=C(SC2=C1C(=N[C@H](C3=NN=C(N32)C)CC(=O)N)C4=CC=C(C=C4)Cl)C
Procedure, shortened: as §1

[3] = compound: CC1=C2C(=CC=C1)N=C(N(C2=O)C3=CC=CC=C3C)CN4C=NC5=C(N=CN=C54)N
Procedure, shortened: as §1

[4] = compound: Cc1sc2c(c1C)C(c1ccc(Cl)cc1)=N[C@@H](CC(=O)OC(C)(C)C)c1nnc(C)n1-2
Procedure, shortened: as §1

[5] = compound: c1ccc([C@@H]2C[C@H]2NC2CCNCC2)cc1
Procedure, shortened: as §1

Measured: log2 fold change

RBM4 (UniProt Q9BWF3)
inactive: [1] 0 | [2] 0.016 | [3] 0.022 | [4] 0.03 | [5] -0.007

RAF1 isoform 2 (UniProt P04049)
inactive: [1] 0.024 | [2] 0.035 | [3] -0.104 | [4] -0.017 | [5] 0.013

RAD50 isoform 2 (UniProt Q92878)
inactive: [1] -0.002 | [2] -0.031 | [3] 0.004 | [4] 0.008 | [5] 0.009

SEC16A isoform 5 (UniProt O15027)
inactive: [1] -0.013 | [2] -0.005 | [3] 0.067 | [4] 0.036 | [5] 0.011

RAC2 (UniProt P15153)
inactive: [1] -0.116 | [2] 0.043 | [3] -0.032 | [4] 0.067 | [5] 0.028

RECQL4 (UniProt O94761)
Chain of UniProt O94761 (O94761 whole entry, looked up): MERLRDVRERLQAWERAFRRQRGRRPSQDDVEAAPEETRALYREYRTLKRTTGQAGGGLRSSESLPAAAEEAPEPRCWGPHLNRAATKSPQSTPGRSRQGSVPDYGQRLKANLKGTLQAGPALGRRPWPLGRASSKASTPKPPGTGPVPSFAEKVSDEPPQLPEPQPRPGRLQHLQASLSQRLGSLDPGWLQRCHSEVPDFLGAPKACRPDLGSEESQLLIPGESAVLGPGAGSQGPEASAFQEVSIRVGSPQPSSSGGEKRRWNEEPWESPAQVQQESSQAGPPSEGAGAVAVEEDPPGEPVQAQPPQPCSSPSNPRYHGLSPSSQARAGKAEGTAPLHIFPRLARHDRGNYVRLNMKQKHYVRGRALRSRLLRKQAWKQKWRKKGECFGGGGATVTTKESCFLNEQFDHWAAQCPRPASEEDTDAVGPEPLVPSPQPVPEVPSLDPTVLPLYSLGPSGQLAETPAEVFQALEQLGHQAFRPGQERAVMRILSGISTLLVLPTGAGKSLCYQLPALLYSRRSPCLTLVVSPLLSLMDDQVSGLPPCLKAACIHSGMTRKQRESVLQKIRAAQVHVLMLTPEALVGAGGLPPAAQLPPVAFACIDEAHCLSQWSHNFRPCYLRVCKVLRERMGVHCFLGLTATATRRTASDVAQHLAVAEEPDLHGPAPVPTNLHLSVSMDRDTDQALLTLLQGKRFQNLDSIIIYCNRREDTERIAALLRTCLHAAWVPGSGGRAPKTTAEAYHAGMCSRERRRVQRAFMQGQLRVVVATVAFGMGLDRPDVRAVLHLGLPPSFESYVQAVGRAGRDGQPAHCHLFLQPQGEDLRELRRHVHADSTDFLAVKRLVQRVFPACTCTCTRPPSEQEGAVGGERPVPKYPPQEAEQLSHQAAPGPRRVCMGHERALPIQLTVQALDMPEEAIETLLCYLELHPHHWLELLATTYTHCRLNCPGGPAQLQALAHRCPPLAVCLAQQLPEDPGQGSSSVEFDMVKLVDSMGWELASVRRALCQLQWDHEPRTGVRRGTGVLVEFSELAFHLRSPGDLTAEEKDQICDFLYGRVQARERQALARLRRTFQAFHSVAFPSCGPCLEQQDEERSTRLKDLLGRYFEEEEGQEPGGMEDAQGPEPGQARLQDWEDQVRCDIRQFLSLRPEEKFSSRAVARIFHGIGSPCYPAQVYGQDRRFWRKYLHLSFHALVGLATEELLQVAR
inactive: [1] 0.002 | [2] -0.012 | [3] 0.073 | [4] -0.011 | [5] 0.154

RNF149 (UniProt Q8NC42)
inactive: [1] -0.015 | [2] 0.022 | [3] -0.138 | [4] -0.081 | [5] 0

SAMHD1 (UniProt Q9Y3Z3)
Chain of UniProt Q9Y3Z3 (Q9Y3Z3 whole entry, looked up): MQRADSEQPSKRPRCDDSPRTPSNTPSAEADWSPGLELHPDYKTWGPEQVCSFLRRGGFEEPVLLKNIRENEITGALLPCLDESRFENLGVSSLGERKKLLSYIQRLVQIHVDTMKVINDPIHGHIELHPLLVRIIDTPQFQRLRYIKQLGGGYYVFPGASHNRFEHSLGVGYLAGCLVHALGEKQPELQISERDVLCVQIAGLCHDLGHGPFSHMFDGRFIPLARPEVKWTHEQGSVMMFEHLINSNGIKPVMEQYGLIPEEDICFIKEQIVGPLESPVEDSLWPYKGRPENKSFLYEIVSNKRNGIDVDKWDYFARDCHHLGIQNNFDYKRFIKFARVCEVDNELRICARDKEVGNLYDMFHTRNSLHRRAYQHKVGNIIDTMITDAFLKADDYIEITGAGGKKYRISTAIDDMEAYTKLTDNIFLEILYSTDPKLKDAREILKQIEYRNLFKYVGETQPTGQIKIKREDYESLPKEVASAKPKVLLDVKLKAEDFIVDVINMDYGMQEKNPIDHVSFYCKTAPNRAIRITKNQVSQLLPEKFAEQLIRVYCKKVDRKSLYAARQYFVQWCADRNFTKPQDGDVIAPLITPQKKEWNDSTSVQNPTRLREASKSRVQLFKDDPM
inactive: [1] 0.005 | [2] 0.002 | [3] -0.018 | [4] 0.051 | [5] -0.002

RAD54L2 (UniProt Q9Y4B4)
inactive: [1] 0.139 | [2] 0.144 | [3] 0.029 | [4] -0.131 | [5] 0.147

RNF213, A0A0A0MTC1
inactive: [1] -0.02 | [2] -0.007 | [3] 0.069 | [4] 0.004 | [5] 0.045

SEC62 (UniProt Q99442)
inactive: [1] 0.059 | [2] -0.017 | [3] 0.015 | [4] 0.043 | [5] -0.023

RPS29 (UniProt P62273)
inactive: [1] 0.047 | [2] -0.055 | [3] -0.071 | [4] 0.328 | [5] 0.398

RTN4IP1 (UniProt Q8WWV3)
inactive: [1] 0.028 | [2] -0.005 | [3] 0.027 | [4] -0.119 | [5] 0.076

SERPINI1 (UniProt Q99574)
Chain of UniProt Q99574 (Q99574 whole entry, looked up): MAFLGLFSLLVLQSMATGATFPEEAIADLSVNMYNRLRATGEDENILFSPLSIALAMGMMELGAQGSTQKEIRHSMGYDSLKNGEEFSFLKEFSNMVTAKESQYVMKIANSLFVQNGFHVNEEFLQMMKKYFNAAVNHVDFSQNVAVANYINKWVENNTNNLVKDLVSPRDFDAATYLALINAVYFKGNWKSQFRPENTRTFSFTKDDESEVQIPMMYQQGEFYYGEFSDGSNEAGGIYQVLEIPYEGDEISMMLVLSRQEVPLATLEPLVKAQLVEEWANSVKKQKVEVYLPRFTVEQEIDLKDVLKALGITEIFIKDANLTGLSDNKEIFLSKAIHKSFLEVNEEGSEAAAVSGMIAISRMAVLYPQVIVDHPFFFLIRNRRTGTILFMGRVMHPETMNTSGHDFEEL
inactive: [1] 0.067 | [2] -0.033 | [3] 0.031 | [4] -0.011 | [5] -0.021

RHAG (UniProt Q02094)
Chain of UniProt Q02094 (Q02094 whole entry, looked up): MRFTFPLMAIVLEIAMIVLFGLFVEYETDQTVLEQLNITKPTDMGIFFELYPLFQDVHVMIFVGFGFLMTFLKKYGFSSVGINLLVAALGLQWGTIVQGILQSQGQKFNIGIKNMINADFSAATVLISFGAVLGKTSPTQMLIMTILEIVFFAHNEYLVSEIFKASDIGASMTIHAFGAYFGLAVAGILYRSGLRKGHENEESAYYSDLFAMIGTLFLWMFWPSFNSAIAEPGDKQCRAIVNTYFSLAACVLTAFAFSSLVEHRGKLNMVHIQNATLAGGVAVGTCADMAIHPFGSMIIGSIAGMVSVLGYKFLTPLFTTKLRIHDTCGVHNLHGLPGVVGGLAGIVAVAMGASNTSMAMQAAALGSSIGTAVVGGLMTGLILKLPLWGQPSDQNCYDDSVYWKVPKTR
inactive: [1] 0.033 | [2] -0.076 | [3] 0.145 | [4] -0.066 | [5] -0.143

RFC5 (UniProt P40937)
Chain of UniProt P40937 (P40937 whole entry, looked up): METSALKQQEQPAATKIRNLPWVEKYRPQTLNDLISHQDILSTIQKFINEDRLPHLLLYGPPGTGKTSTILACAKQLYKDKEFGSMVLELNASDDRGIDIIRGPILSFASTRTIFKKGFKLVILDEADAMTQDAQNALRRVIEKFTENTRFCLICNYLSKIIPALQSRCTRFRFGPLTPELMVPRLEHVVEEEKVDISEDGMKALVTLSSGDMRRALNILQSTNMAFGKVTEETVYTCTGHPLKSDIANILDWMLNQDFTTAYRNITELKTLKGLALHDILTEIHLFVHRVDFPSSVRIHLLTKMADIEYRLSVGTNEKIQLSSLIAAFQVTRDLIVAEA
inactive: [1] -0.024 | [2] 0.018 | [3] 0.041 | [4] 0.034 | [5] 0.027

RPS9 (UniProt P46781)
inactive: [1] 0.003 | [2] 0.038 | [3] -0.007 | [4] 0.1 | [5] 0.124

RALGAPA1 isoform 6 (UniProt Q6GYQ0)
inactive: [1] -0.041 | [2] -0.072 | [3] 0.006 | [4] -0.063 | [5] -0.178

SEC61G (UniProt P60059)
inactive: [1] 0.269 | [2] -0.063 | [3] -0.016 | [4] -0.065 | [5] -0.225

RINT1 (UniProt Q6NUQ1)
inactive: [1] -0.021 | [2] -0.008 | [3] 0.019 | [4] -0.008 | [5] 0.026

RABL3 (UniProt Q5HYI8)
Chain of UniProt Q5HYI8 (Q5HYI8 whole entry, looked up): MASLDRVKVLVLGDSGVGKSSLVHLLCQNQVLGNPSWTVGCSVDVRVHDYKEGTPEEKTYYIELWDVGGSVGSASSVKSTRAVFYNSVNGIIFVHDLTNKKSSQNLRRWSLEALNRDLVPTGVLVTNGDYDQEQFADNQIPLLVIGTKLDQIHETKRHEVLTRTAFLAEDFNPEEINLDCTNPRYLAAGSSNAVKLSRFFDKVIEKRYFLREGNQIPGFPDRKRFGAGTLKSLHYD
inactive: [1] -0.044 | [2] -0.021 | [3] 0.004 | [4] 0.017 | [5] 0.03

RAI14 isoform 2 (UniProt Q9P0K7)
inactive: [1] 0.002 | [2] -0.052 | [3] -0.02 | [4] -0.041 | [5] -0.033

RNF40 (UniProt O75150)
Chain of UniProt O75150 (O75150 whole entry, looked up): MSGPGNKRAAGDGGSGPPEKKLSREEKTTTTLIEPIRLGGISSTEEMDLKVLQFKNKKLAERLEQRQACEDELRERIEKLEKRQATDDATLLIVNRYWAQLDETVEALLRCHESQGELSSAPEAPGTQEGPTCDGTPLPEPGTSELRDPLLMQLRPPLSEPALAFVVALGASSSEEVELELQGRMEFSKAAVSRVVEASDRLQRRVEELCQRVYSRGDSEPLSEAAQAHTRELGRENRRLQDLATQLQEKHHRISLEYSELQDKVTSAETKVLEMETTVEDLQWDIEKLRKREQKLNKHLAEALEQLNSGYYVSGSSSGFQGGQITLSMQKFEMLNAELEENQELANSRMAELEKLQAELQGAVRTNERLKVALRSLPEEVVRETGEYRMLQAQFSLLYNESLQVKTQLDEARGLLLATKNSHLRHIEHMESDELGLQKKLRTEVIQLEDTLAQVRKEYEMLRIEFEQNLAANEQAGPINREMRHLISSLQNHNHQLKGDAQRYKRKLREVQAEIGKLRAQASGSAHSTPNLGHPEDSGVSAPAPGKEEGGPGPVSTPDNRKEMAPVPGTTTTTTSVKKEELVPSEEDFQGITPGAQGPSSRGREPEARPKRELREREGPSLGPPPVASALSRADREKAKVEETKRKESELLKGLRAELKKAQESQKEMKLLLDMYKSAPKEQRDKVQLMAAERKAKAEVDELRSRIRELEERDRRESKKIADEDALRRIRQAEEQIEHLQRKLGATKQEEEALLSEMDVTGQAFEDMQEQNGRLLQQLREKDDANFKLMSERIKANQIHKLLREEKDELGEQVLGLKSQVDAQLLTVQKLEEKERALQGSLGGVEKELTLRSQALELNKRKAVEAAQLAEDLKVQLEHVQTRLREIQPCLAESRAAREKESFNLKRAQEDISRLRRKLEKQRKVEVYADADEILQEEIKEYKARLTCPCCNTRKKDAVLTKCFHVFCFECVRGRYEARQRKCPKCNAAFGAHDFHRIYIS
inactive: [1] 0 | [2] -0.02 | [3] 0.007 | [4] -0.003 | [5] 0.041

RNASEL (UniProt Q05823)
Chain of UniProt Q05823 (Q05823 whole entry, looked up): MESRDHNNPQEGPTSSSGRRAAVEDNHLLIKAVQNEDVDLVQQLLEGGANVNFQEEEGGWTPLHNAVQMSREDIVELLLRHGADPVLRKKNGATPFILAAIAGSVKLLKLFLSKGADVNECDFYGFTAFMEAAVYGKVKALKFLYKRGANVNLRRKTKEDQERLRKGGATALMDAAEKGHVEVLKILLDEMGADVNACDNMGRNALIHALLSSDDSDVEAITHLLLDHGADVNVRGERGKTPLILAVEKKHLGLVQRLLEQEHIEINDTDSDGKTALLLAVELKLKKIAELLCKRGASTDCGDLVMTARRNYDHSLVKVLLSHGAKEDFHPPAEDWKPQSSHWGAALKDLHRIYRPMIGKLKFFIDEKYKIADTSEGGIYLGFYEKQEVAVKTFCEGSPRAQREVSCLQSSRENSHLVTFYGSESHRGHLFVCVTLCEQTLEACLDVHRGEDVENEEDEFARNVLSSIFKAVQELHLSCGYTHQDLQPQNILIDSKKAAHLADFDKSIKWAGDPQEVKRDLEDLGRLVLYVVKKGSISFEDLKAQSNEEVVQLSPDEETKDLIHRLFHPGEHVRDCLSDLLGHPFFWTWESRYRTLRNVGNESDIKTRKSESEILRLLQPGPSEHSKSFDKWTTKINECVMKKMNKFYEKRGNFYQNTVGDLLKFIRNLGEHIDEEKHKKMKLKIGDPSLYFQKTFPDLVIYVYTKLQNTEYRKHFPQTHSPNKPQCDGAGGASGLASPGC
inactive: [1] 0.047 | [2] -0.041 | [3] 0.068 | [4] -0.004 | [5] 0.046

— the supplement of paper PMC10849652
